KB-V1 cytotox – KB-V1 MDR subline cytotoxicity; KB-V1 MDR cells viability, CellTiter-Glo, 72 h; Potency, µM (highest dose often 46.1 µM), usual class: cytotoxic; 3.4% of 400,000 active; note: nearly all actives have a fitted effect of over 60% in size
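In this primary screen, KB-V1 cells overexpressing P-gp are incubated with library compounds (lowest to highest concentration) for 72 h at 37 degrees C before a luminescent ATP viability read.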
HT1080 IDH1KD tx – kills HT-1080 cells with IDH1 knockdown; HT-1080 IDH1 knockdown viability, ATP luminescence, 48 h; Potency, µM (highest dose often 46.1 µM), without a hit: at the highest dose activity, negative = toxicity, actives largely listed as cytotoxic; 2% of 360,000 active;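 note: 0% = DMSO wells and -100% = cell-free medium wells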
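Cytotoxicity counter-line: IDH1KD HT-1080, 48 h, CellTiter-Glo. Curves classed by r2, magnitude and activity.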
KB-3-1 tox – kills parental KB-3-1 adenocarcinoma cells | KB-3-1 viability, CellTiter-Glo ATP luminescence, 72 h | Potency, µM (series often up to 46.1 µM), most hits filed as cytotoxic | 1.4% of 400,000 active | AID 1347075; note: nearly all actives have a fitted effect of over 60% in size
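Using CellTiter-Glo luminescence, growth of non-resistant KB-3-1 adenocarcinoma cells is assessed 72 h after pin-tool compound addition at 37 °C. Normalized responses across the concentration series yield fitted curves.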
HT1080NT lethal – kills 2HG-producing HT-1080-NT fibrosarcoma cells | HT-1080-NT fibrosarcoma viability, CellTiter-Glo ATP luminescence, 48 h | Potency, µM (series often up to 46.1 µM), for inactives: top-dose activity, negative = less viability, usual class: cytotoxic | 1.6% of 360,000 active;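 note: NT is the 2HG producing partner of a matched IDH1 knockdown line; 0% = DMSO-treated cells and -100% = media-only wells without cells; nearly all actives have a fitted effect of over 55% in size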
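Toxicity toward the 2HG-producing NT line was scored as %Activity, normalised to DMSO and no-cell wells, from CellTiter-Glo luminescence after 48 hours' treatment.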
* = called active by the depositor; i = inactive; ? = inconclusive; / = no result given. Sampled rows, rich in hits. Any-hit rate of the full collection: about 5.7%. Calls come from the whole dose curve; as a rule, active = well fitted curve in the direction sought with a large enough effect; inconclusive = small, poorly fitted or top-dose-only effect, or another doubt; inactive = no such curve, though single readings can be large; an effect the other way counts as inactive or inconclusive. Unless noted, % is set by controls: 0 for no effect and ±100 for the full control effect; potency is the fitted concentration of half-maximal effect.

SMILES	KB-V1 cytotox	HT1080 IDH1KD tx	KB-3-1 tox	HT1080NT lethal
COc1ccc[n+](CC(=O)c2ccc(F)cc2)c1	i	/	?	/
COc1ccc(O)c(/C=N/NC(=S)Nc2cccc(S(=O)(=O)N(C)C)c2)c1	4.1µM*	?	i	-18%
COC(=O)[C@]12CCCCC=C1N(Cc1ccc(Cl)cc1Cl)C(=O)[C@H](CC(=O)NCc1cccc(C(F)(F)F)c1)C2	i	?	i	?
Cc1ccccc1OCc1nc2ccccc2c(=O)n1/N=C/c1cn[nH]c1-c1ccccc1	13µM*	?	?	?
O=C(NC1CCCc2ccccc21)c1cnn2c1NC(=C1CC1)C=C2C(F)F (configuration not stated)	/	-20%	/	-25%
Cc1ccc(C(=O)c2cn(Cc3cccc(F)c3)c3nc(C)ccc3c2=O)cc1	i	/	i	/
Cn1cc(S(=O)(=O)N2CCCCC2)cc1C(=O)Nc1cccc(C#N)c1	i	/	i	/
Cc1cccc(N2CCN(S(=O)(=O)c3ccc(-c4cnc(C5CC5)o4)cc3)CC2)c1C	i	/	i	/
CCCN1CCN(c2ncnc3sc(C(=O)Nc4ccc(C(C)C)cc4)c(C)c23)CC1	i	/	i	/
O=C(Nc1cccc(Cl)c1)Nc1csc([N+](=O)[O-])c1	?	7.3µM*	?	21µM*
COc1ccc(S(=O)(=O)c2cc(NS(=O)(=O)c3ccc(Cl)cc3)c(C)c(C)c2O)cc1	i	/	i	/
COc1cc([N+](=O)[O-])ccc1NC(=O)CC1SC(=Nc2ccc(F)cc2)N(CCC2=CCCCC2)C1=O (configuration not stated)	?	-4%	9.2µM*	-1%
CCn1c(=O)n(-c2ccc(C)c(F)c2)c(=O)c2sc3ccccc3c21	i	/	i	/
COc1ccccc1CNC(=O)Nc1nnc(-c2ccncc2)s1	i	/	?	/
CCCCOc1ccccc1C1C(C(=O)OC)=C(C)N(C)C(C)=C1C(=O)OC	9.2µM*	-3%	i	6%
COc1ccc(CSCC(=O)NCCC(C)C)cc1	i	0%	i	3%
COc1ccccc1NC(=O)c1csc2c1CCCC2	16µM*	1%	i	13%
Nc1nc(-c2ccc3c(c2)CCO3)cs1	i	0%	i	4%
Cc1cccc(N(C)S(=O)(=O)c2ccc(-c3cnc(C4CC4)o3)cc2)c1	?	?	?	0.052µM*
O=C(COc1ccccc1)OCc1cc(-c2ccco2)on1	?	-2%	i	-4%
Cc1ccc(S(=O)(=O)Nc2ccccc2CNc2ccc(Br)cn2)cc1	5.8µM*	-24%	23µM*	-16%
CC(C)C1C(=O)N(Cc2cn(CCC3OCCO3)nn2)CCS(=O)(=O)N1Cc1ccc(-c2ccc(Cl)cc2)cc1 (configuration not stated)	16µM*	?	?	18µM*
CCN1CCS/C1=C\C=C\C1=[N+](CC)CCS1	i	5.2µM*	i	4.6µM*
COC(=O)c1c(NC(=O)/C=C/C(=O)O)sc(C)c1-c1ccc(C(C)C)cc1	?	?	21µM*	?
Cc1ccc(C(=O)Nc2ccc3c(c2)OCCO3)o1	21µM*	?	i	?
SMILES	KB-V1 cytotox	HT1080 IDH1KD tx	KB-3-1 tox	HT1080NT lethal
Cc1ccc(-n2nc(C)cc2Nc2ncc(Cl)cc2Cl)cc1	21µM*	-4%	i	-1%
Cn1ncc2c(Nc3ccccc3Cl)nc(Cl)nc21	i	-14%	i	-11%
O=S(Cc1ccc(Br)cc1)Cc1nnc(SCc2ccc(Cl)cc2)n1-c1ccccc1 (configuration not stated)	2.3µM*	-22%	?	-3%
N#C/C(=N\Nc1cccc(C(F)(F)F)c1)C(=O)c1ccsc1	3.3µM*	?	16µM*	4.6µM*
COC(=O)c1ccccc1NC(=O)c1nc(S(=O)(=O)Cc2ccccc2)ncc1Cl	i	-10%	i	0%
O=C(Cn1c(COc2ccccc2)nc2ccccc21)Nc1cc(Cl)ccc1Cl	23µM*	-5%	?	-16%
COc1ccc(NC(=O)c2oc3ccccc3c2NC(=O)Cc2ccc(F)cc2)c(OC)c1	?	/	i	/
COc1ccc(CCNCc2c(C(=O)O)c(C)n(Cc3ccccc3C)c2C)c(OC)c1	?	/	i	/
Cc1ccc(S(=O)(=O)N2CCOCC2)cc1NC(=O)CSc1nc2ccccc2c(=O)n1Cc1ccccc1	8.2µM*	-3%	i	0%
Cn1c(C(=O)Nc2ccc3c(c2)OCCO3)cc2sccc21	15µM*	-20%	i	-15%
Cc1cc(C)cc(NC(=S)Nc2cccc3cnccc23)c1	i	-8%	i	2%
COc1ccccc1OCCCCn1c(-c2ccc(Cl)cc2)nc2ccccc2c1=O	i	/	i	/
COc1ccccc1CCC(=O)Nc1ccc(OC)c(S(=O)(=O)N2CCCCC2)c1	i	-4%	i	-1%
O=C(Nc1ccc(N2CCOCC2)cc1)Nc1ccc(Cl)c(Cl)c1	18µM*	?	?	?
Cc1nc2sccn2c1-c1csc(NCc2ccccc2)n1	13µM*	7%	?	?
CSc1ccc(CNC(=O)c2ccc3c(c2)N(C)C(=O)C2CCCCN32)cc1 (configuration not stated)	?	/	i	/
CCOC(=O)N1CCN(C(=O)COc2ccc(S(=O)(=O)Nc3ccc(OCC)cc3)cc2)CC1	i	?	21µM*	-5%
Cc1cccc(NC(=O)C(c2cccc([N+](=O)[O-])c2)N2CCCCC2)c1 (configuration not stated)	15µM*	-6%	i	0%
CCCCN(CC)c1nc(-c2ccccc2F)nc2ccccc12	i	/	i	/
COc1cccc(/C=N/NC(=O)CNC(=O)c2cccs2)c1O	i	?	i	?
Cc1ccc(C(=O)n2nc(C)c(S(=O)(=O)N3CCCCCC3)c2C)cc1C	?	/	i	/
CC1(C(=O)NCc2ccccc2Br)CCN1Cc1ccccc1OC(F)F (configuration not stated)	23µM*	?	i	?
CC1(C(=O)NC2CCCCCC2)CCC(=O)N1Cc1ccc2c(c1)OCO2 (configuration not stated)	21µM*	-1%	i	-1%
O=C(Cn1ncc2c3ccccc3n(Cc3cccc(Cl)c3)c2c1=O)NC1CCCCCC1	i	/	i	/
CCCCCCCCn1c(=O)c(C(=O)OC)c(N)c2ccccc21	?	16µM*	?	21µM*
CCOc1cccc(C2c3c(oc4ccccc4c3=O)C(=O)N2c2nc(C)c(C(=O)OC)s2)c1 (configuration not stated)	i	/	?	/
C=C1C(=O)[C@@]23[C@H](O)C[C@@H]4C(C)(C)CC[C@H](O)[C@@]4(C)[C@@H]2CC[C@@H]1[C@H]3O	i	13µM*	i	15µM*
Cc1c(C(=O)N(C)C)sc2c1c(=O)n(-c1ccccc1C(F)(F)F)c(=O)n2Cc1ccccc1C#N	i	/	i	/
O=C1C(N2CCOCC2)=Cc2cccc3cccc1c23	16µM*	0%	i	10%

Source: PubChem (National Center for Advancing Translational Sciences (NCATS))
